Molecules are shown by their SMILES. The campaign covered roughly 310,000 compounds. About 14,000 (4.5%) showed an effect of 50% or more. The effect is printed as a negative number. The full list was thinned out, with strong results kept by preference.
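Note: peak tail current of the secondary pulse compared with the same well before compound.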

human ether-à-go-go-related gene (hERG) potassium channel, sequence (Q12809 whole entry, looked up): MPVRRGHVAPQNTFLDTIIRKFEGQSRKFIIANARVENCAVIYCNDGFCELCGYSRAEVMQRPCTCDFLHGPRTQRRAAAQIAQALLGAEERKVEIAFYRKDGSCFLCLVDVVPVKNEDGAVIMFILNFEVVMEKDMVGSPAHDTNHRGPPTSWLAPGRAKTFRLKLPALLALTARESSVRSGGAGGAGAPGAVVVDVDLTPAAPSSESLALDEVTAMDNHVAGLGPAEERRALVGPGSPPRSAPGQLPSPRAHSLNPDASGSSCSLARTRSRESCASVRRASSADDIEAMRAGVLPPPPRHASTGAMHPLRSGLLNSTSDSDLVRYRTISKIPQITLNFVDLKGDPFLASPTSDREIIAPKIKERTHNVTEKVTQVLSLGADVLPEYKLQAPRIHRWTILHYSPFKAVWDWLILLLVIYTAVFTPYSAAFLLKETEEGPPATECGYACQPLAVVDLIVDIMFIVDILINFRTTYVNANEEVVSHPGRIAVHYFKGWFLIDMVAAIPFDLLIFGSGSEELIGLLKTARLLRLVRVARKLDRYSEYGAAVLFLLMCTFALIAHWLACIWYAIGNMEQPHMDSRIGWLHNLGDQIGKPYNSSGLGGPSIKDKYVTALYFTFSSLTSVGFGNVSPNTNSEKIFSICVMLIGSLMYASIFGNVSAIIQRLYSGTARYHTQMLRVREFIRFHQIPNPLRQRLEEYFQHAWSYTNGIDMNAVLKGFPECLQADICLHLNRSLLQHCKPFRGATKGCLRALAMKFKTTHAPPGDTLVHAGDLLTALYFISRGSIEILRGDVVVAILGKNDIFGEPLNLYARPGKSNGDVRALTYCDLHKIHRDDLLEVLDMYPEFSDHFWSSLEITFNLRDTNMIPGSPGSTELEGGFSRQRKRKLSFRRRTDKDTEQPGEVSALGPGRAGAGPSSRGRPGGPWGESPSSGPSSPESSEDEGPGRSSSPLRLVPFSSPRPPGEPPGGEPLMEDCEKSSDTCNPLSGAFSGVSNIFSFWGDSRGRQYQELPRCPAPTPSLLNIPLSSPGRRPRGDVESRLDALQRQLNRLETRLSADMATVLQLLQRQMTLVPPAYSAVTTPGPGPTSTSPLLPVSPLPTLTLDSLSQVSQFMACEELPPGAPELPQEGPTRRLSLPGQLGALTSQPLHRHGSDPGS

The assay concerns the target human ether-à-go-go-related gene (hERG) potassium channel (human, UniProt Q12809). Kind of assay: primary screen, population patch clamp on CHO cells stably expressing hERG; higher = less effect of the substance.
For the compound `CC(O)c1nc2ccccc2n1CCCOc1ccccc1` (centres unmarked), the “hERG current change (%, negative = inhibition) at 10uM” value is -7.48%.
For `Cc1cccc(N(C(=O)CNC(=O)c2cccs2)C(C(=O)NC2CCCC2)c2cccnc2)c1` (centres unmarked) the value was 1.66%; for `CCCC1CC(C)(/C(C)=N\NC(N)=S)OC1=O` (centres unmarked), 12.4%.
For `COCC1CCN(Cc2cn(Cc3ccccc3)nc2-c2cc3ccccc3o2)CC1`, the “hERG current change (%, negative = inhibition) at 10uM” value is -76.6%.
To `CCOC(=O)c1ccccc1NC(=O)c1cccc2c1C(=O)N(C1CCN(C(=O)OCC)CC1)C2` belongs -30.4%; to `Cc1nonc1CC(=O)N1CCCC(C(=O)c2ccc(Cl)cc2)C1` (centres unmarked), -8.66%.
For `CC(=O)c1cc2c(cc1NC(=O)c1cnc(C)cn1)OCO2` the value was 4.22%; for `CN1CCc2nc(SCc3cccc(Br)c3)c(C#N)cc2C1`, -11.7%.
For the compound `Cc1ccc(CNC(=O)CSc2nc3ccsc3c(=O)n2NC(=O)c2ccccc2)cc1`, the “hERG current change (%, negative = inhibition) at 10uM” value is -9.41%.
To `CN(C)C(CNC(=O)c1ccc(Cl)c(S(=O)(=O)N2CCCCCC2)c1)c1ccccc1` (centres unmarked) belongs -67.5%.
Consider `CCOC(=O)c1cc(-c2ccc3c(c2)OCCO3)nc2c1c(C)nn2CCC#N`, for which the “hERG current change (%, negative = inhibition) at 10uM” value is 3.85%.
For `Fc1cccc(Cl)c1Cn1ncc2ccccc21` the value was -7.36%.
To `CC(C)(C)C(=O)NC1CCSC1=O` (centres unmarked) belongs 8.46%.
For `COC(=O)C1C(O)=C(C=Nc2cccc3ccccc23)C(=O)CC1(C)C` (centres unmarked), the “hERG current change (%, negative = inhibition) at 10uM” value was determined as -2.34%.
Take `CCCCc1ccc(NC(=O)C(C)CC)cc1` (centres unmarked): the “hERG current change (%, negative = inhibition) at 10uM” value was -50.5%.
As to `O=C1N(Cc2cccc(Cl)c2)C[C@@H]2C[C@@H](c3ccsc3)N3CCC[C@@]123`, the “hERG current change (%, negative = inhibition) at 10uM” value was -60.1%.
To `COc1ccc(OC)c(NC(=S)NCc2cccnc2)c1` belongs 8.59%; to `COc1ccccc1CCCNC(=O)C1CCC(=O)N(CCc2ccc(Cl)cc2)C1` (centres unmarked), -60.5%.
With `CC(=O)N1c2ccc(S(=O)(=O)N(C)c3cc(C)ccc3C)cc2CC1C` (centres unmarked), the “hERG current change (%, negative = inhibition) at 10uM” value was -8.67%.
To `CC(C)Cn1c(N2CCN(CC(=O)Nc3ccc(Cl)cc3)CC2)nc2ccccc21` belongs -70.5%; to `Cn1c(CN2CCCC2)nc2cc(NC(=O)COc3ccc(Cl)cc3)ccc21`, -69.2%; to `Fc1cccc(Cl)c1-c1nnc2ccc(C(F)(F)F)cn12`, 10.9%.
Consider `OC(COc1ccc(OCc2ccccc2)cc1)CN1CCCCC1` (centres unmarked), for which the “hERG current change (%, negative = inhibition) at 10uM” value is given as -39.6%.
For `O=C1C2CCCN2C(=O)N1CCN1CCN(CCO)CC1` (centres unmarked) the value was -5.52%; for `COc1ccccc1C(=O)NCCSCc1ccccc1Cl`, -15.4%.
To `O=[N+]([O-])c1ccc(N2CCN(c3ccccc3)CC2)nc1` belongs 4.96%; to `COc1ccc(OCC(=O)N2CCN(C(=O)COc3ccc(Br)cc3)CC2)cc1`, -71.9%; to `Cc1nnc(SCC(N)=O)n1CC1CCCO1` (centres unmarked), 3.55%.
For `CCN(CC(=O)Nc1cccc(OC)c1)C(=O)c1cccc(S(=O)(=O)N2CCc3ccccc32)c1` the value was -1.63%; for `CN(Cc1nc2ccccc2c(=O)[nH]1)C(=O)c1ccc(S(=O)(=O)N(C)C)cc1`, 4.04%; for `Cc1noc(C)c1COc1ccc(C(=O)OCC(=O)NCCN2C(=O)CSC2=O)cc1`, -8.06%.
Regarding `CC1CCN(CCCNC(=O)c2ccc3c(=O)n(Cc4ccc(Cl)cc4)c(=S)[nH]c3c2)CC1`, the “hERG current change (%, negative = inhibition) at 10uM” value is given as -68.4%.
On to `CCOC(=O)N1CCC(NC(=O)CCC(=O)c2ccccc2)CC1`, for which the “hERG current change (%, negative = inhibition) at 10uM” value was found to be 10.8%.
In the case of `COc1ccc(OCCn2ccnc2)cc1`, the “hERG current change (%, negative = inhibition) at 10uM” value was determined as 12.4%.
As for `O=C(Nc1c2c(nn1-c1cccc(Cl)c1)CS(=O)(=O)C2)C1CC1`, the “hERG current change (%, negative = inhibition) at 10uM” value is reported as -66.9%.
As for `CCOC(=O)C1CN(S(=O)(=O)c2ccc(OC)cc2)c2cc(S(=O)(=O)CC)ccc2O1` (centres unmarked), the “hERG current change (%, negative = inhibition) at 10uM” value is listed as -52%.
In the case of `CCN(CC)CCCN(C(=O)c1ccccc1F)c1nc(-c2ccc(OC)cc2)cs1`, the “hERG current change (%, negative = inhibition) at 10uM” value is -71.4%.
To `O=S(=O)(c1cccc(-c2nnc(SC(F)F)n2-c2ccccc2)c1)N1CCCCC1` belongs -30.3%.
`COc1cc(OC)c(OC)cc1CN1CCN(Cc2ccc(C(F)(F)F)cc2)CC1`: the “hERG current change (%, negative = inhibition) at 10uM” value is on record as -42.3%.
For `CN1CCc2c(sc(NC(=O)CS(=O)(=O)c3ccccc3)c2C(N)=O)C1.Cl` the value was -23.4%; for `C[n+]1c(/C=C/c2ccc(O)cc2)ccc2ccccc21.[I-]`, -40.3%; for `COc1cccc(CC2(CO)CCCN(Cc3[nH]c4ccc(C)cc4c3C)C2)c1` (centres unmarked), -74.7%.
For `CC(=O)c1cccc(CN2CCC(n3nccc3NC(=O)c3ccc4c(c3)OCO4)CC2)c1` the value was -7.62%; for `CC(C)(C)C(=O)N1CCN(c2ncnc3scc(-c4ccccc4)c23)CC1`, -30%; for `Cc1cc(N/N=C/c2c(O)ccc3ccccc23)nc(-c2ccccc2O)n1`, -3.98%.
Regarding `COc1cc(/C=N\NC(=O)c2cccnc2)ccc1OC(=O)c1ccccc1Cl`, the “hERG current change (%, negative = inhibition) at 10uM” value was determined as -7.3%.
For `COc1ccc(Nc2nc(N)c(C(=O)c3ccc(OC)cc3)s2)cc1` the value was -52.7%.
`Cl.c1ccc2c(Nc3nc(N4CCOCC4)c4ccccc4n3)cccc2c1`: the “hERG current change (%, negative = inhibition) at 10uM” value was -6.79%.
To `Cc1cccc(N2CCN(C(=O)c3cccc(N4C(=O)C5CC=CC(C)C5C4=O)c3)CC2)c1C` (centres unmarked) belongs -12.5%; to `CCOc1ccccc1NC(=O)C(NCC1(N2CCCCC2)CCCCC1)c1ccccc1.O=C(O)C(=O)O` (centres unmarked), -70.9%.
Consider `COc1cc(OC)cc(C(=O)NCCCN2CCN(CCCNC(=O)c3cc(OC)cc(OC)c3)CC2)c1`, for which the “hERG current change (%, negative = inhibition) at 10uM” value is listed as -48.8%.
For `Cc1ccnc(N2CCC(C(=O)NNC(=O)COc3cccc4ccccc34)CC2)n1` the value was 11.2%; for `CCN(CC)CCn1c(NCc2ccccn2)nc2ccccc21.Cl`, -34.4%; for `Cc1ccc(C(=O)OCC(=O)N2CCOCC2)cc1`, 15.6%.
For the compound `CCOc1ccccc1NC(=O)CC1NCCNC1=O` (centres unmarked), the “hERG current change (%, negative = inhibition) at 10uM” value stood at -8.89%.
For `C=CCN1CCN(C(=O)CCCc2ccccc2)CC1` the value was 26.1%.
Consider `CCN(Cc1ccccc1)C(=O)c1cccc(S(=O)(=O)N2CCN(c3ccccc3)CC2)c1`, for which the “hERG current change (%, negative = inhibition) at 10uM” value is recorded as -15.8%.
Consider `O=C(O)C(=O)O.O=[N+]([O-])c1ccc(OCCN2CCNCC2)cc1`, for which the “hERG current change (%, negative = inhibition) at 10uM” value is -76%.
For `COCCn1c(N)c(N(Cc2ccccc2)C(=O)c2ccc(-c3ccc(Cl)cc3)o2)c(=O)[nH]c1=O` the value was -45.5%; for `Cc1ccc(S(=O)(=O)NCC(=O)OCC(=O)Nc2cccc(S(=O)(=O)NC3=NCCCCC3)c2)cc1C`, -1.1%.
For `CCC(C)(C(=O)NC1CCCCC1)N(C(=O)CNC(=O)c1ccccc1)c1c(C)n(C)n(-c2ccccc2)c1=O` (centres unmarked), the “hERG current change (%, negative = inhibition) at 10uM” value is reported as 10.1%.
For `CC(NCc1ccc(S(N)(=O)=O)cc1)C(=O)Nc1cc([N+](=O)[O-])ccc1Cl` (centres unmarked) the value was -45.8%.
With `CN(C)S(=O)(=O)c1ccc(NC(=O)CN2CCOCC2)cc1`, the “hERG current change (%, negative = inhibition) at 10uM” value is recorded as 9.72%.
To `c1coc(CNc2ncnc3c2oc2ccccc23)c1` belongs -22.1%.
Regarding `O=C(CSc1nc2ccccc2c(=O)n1-c1ccccc1)NCc1ccc2c(c1)OCO2`, the “hERG current change (%, negative = inhibition) at 10uM” value is recorded as 3.23%.
For `CC(=O)N(Cc1cccnc1)Cc1cc2ccccc2[nH]c1=O` the value was 3.63%; for `CCN(CC)S(=O)(=O)c1ccc(NC(=O)c2cc(-c3ccccc3)nc3ccccc23)cc1`, 1.64%; for `CCC(=O)N1CCN(c2ccc(Cl)cc2NC(=S)NC(=O)c2ccco2)CC1`, -0.88%.
To `CCOC(=O)C(=O)Nc1nnc(SCc2ccc(F)cc2)s1` belongs 1.7%; to `COCCCN(C(C)=O)c1nc(-c2ccccc2)cs1`, -23.4%; to `CCCOc1ccc(N2C(=O)CC(NCc3ccc(S(N)(=O)=O)cc3)C2=O)cc1` (centres unmarked), 4.38%.
Turning to `CCOC(=O)C1(Cc2cccc(OC)c2)CCN(Cc2ccccc2OC)CC1`, the “hERG current change (%, negative = inhibition) at 10uM” value was -51.3%.
For `COc1ccc(OCC(Cn2cnc3ccccc32)OC(C)=O)cc1.Cl` (centres unmarked) the value was -26%; for `CN(Cc1ccccc1)c1nc2c(c(=O)[nH]c(=O)n2C)n1CCCc1ccccc1`, -51.8%; for `CCc1c(C)nc2ncnn2c1N1CCCC(C(=O)Nc2cc(F)ccc2C)C1` (centres unmarked), -40.6%.
For `CCN(c1ccc(OC)cc1)S(=O)(=O)c1nnc(NC(=O)c2ccccc2Cl)s1` the value was 15.5%; for `Cc1c(N(C)C(=O)C23CC4CC(CC(C4)C2)C3)c(=O)n(-c2ccccc2)n1C`, -1.09%; for `COc1ccc(-c2c(-c3cc(OC)cc(OC)c3)n(C)c3ccc(-c4ccc(S(N)(=O)=O)cc4)cc23)cc1`, 14.8%.
Consider `COc1cc(NC(=O)c2cnc(N)s2)cc(C(=O)Nc2cccc(C(F)(F)F)c2)c1`, for which the “hERG current change (%, negative = inhibition) at 10uM” value is -26%.
On to `COc1ccc(C)cc1C(=O)CCC(=O)NCCc1ccc(S(N)(=O)=O)cc1`, for which the “hERG current change (%, negative = inhibition) at 10uM” value is 19.6%.
For `O=C(CN1CCN(Cc2ccccc2)CC1)Nc1cccc(S(=O)(=O)N2CCCCCC2)c1` the value was -76.3%.
For `Cc1cc(Nc2ccc(C(=O)N3CCCCC3)cc2)c2cccc(C)c2n1` the value was -23.5%; for `COc1ccc(NC(=O)c2cccc(C#N)c2)cc1NS(=O)(=O)c1ccc(F)cc1`, 8.63%.
To `CC1CCN(Cc2c(O)ccc3c(=O)c(-c4nc5ccccc5s4)c(N)oc23)CC1` belongs -48.5%.
Turning to `CCOC(=O)CC(=O)CSc1nc(-c2cccnc2)ccc1C#N`, the “hERG current change (%, negative = inhibition) at 10uM” value was 17.5%.
For `O=c1[nH]c2ccc(S(=O)(=O)N3CCN(Cc4ccccc4)CC3)cc2[nH]c1=O` the value was -1.75%.

These data come from PMC4336329 (PLoS ONE, 2015).
